Laboratory results: PubChem BioAssay (NCI)
Compounds without any hit were thinned out: in the full panel of roughly 83,000, 20% have a hit.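 Percent growth is the endpoint: 0 to 100 indicates growth inhibition (40 means 60% inhibition), 0 means no net growth, and negative values indicate cell death.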 Values without a mark were called inactive. Calls of active or inactive are those of the source. Rule for the calls: active = growth percent below 10; inactive = the rest.

How the values were obtained:
Test in all cases: NCI-60 one-dose screen, 48 h (100 = growth as untreated, 0 = no growth, -100 = all killed)
Settings in all cases: 10 µM unless noted
DU-145 prostate = system: DU-145 prostate
K-562 leukemia = system: K-562 leukemia
MALME-3M melanoma = system: MALME-3M melanoma
MDA-MB-231 breast = system: MDA-MB-231 breast
RXF 393 renal = system: RXF 393 renal
SF-268 CNS = system: SF-268 CNS
SF-295 CNS = system: SF-295 CNS
SF-539 CNS = system: SF-539 CNS
UACC-257 melanoma = system: UACC-257 melanoma
M14 melanoma = system: M14 melanoma
HCT-15 colon = system: HCT-15 colon
HT29 colon = system: HT29 colon
SNB-75 CNS = system: SNB-75 CNS
SNB-19 CNS = system: SNB-19 CNS
U251 CNS = system: U251 CNS
PC-3 prostate = system: PC-3 prostate
SK-MEL-5 melanoma = system: SK-MEL-5 melanoma
UACC-62 melanoma = system: UACC-62 melanoma
LOX IMVI melanoma = system: LOX IMVI melanoma
SK-MEL-28 melanoma = system: SK-MEL-28 melanoma

Structure (SMILES) | growth (DU-145 prostate) | growth (K-562 leukemia) | growth (MALME-3M melanoma) | growth (MDA-MB-231 breast) | growth (RXF 393 renal) | growth (SF-268 CNS) | growth (SF-295 CNS) | growth (SF-539 CNS) | growth (UACC-257 melanoma) | growth (M14 melanoma) | growth (HCT-15 colon) | growth (HT29 colon) | growth (SNB-75 CNS) | growth (SNB-19 CNS) | growth (U251 CNS) | growth (PC-3 prostate) | growth (SK-MEL-5 melanoma) | growth (UACC-62 melanoma) | growth (LOX IMVI melanoma) | growth (SK-MEL-28 melanoma)
CC1(C)CC[C@]2(C(=O)N3CCNCC3)CC[C@]3(C)C(=CC[C@@H]4[C@@]5(C)CCC(=O)C(C)(C)[C@@H]5CC[C@]43C)[C@@H]2C1 | 109% | 109% | 112% | 112% | 115% | 100% | 99.5% | 101% | 106% | 109% | 105% | 107% | 91.6% | 98% | 105% | 101% | 102% | 98.9% | 95.7% | 
O=C1c2ccccc2C(=O)c2c1oc1ccc3ccccc3c21 | 85.7% | 101% | 27.8% | 60% | 88.2% | 76.7% | 93.7% | 78.3% | 77.7% | 57.1% | 65% | 106% | 93.3% | 90% | 81.1% | 72.3% | 17.3% | 84.2% | 41.9% | 
C/C=C(\C)C(C(=O)NC1CCCCC1)N(C(=O)C1CCc2cc(F)ccc2O1)c1ccc([N+](=O)[O-])cc1 (stereo unspecified) | 105% | 80.7% | 92.4% | 77.7% | 98.4% | 87% | 82.5% | 92.8% | 93% | 82.4% | 74% | 74.4% | 72.8% | 85.7% | 93.1% | 72.7% | 42.1% | 70.1% | 87.7% | 
Oc1c(C(c2ccc(F)cc2)N2CCCCC2)ccc2cncnc12 (stereo unspecified) | 23.3% | 10.4% | 3.63% (active) | 14.4% | 31.1% | 20.9% | -1.59% (active) | 13.9% | 0.316% (active) | 15.7% | 26% | 13.5% | 7.45% (active) | 11.1% | 1.52% (active) | 10.6% | -19.7% (active) | -0.545% (active) | 7.17% (active) | 
Cc1[nH]nc2ccc3nc(-c4ccc5[nH]ncc5c4)c4c(c3c12)CCCC4 | 33.9% | 14.3% | 7.88% (active) | 42.6% | 9.13% (active) | 33.8% | 31.1% | 18.7% | 50.6% | 18.9% | 16.2% | 22.1% | 6.45% (active) | 35.8% | 26.4% | 26.5% | 10.4% | 10.1% | 29.6% | 
CC(=O)c1ccc(Nc2nc(Cl)nc(Oc3c(Cl)cccc3Cl)n2)cc1 | 91.1% | 82.5% | 83.2% | 80% | 101% | 91.3% | 89.6% | 90.4% | 95.4% | 101% | 89.7% | 73.6% | 75% | 81.9% | 76.9% | 72.5% | 79.1% | 80.6% | 87.9% | 
Nc1nc(N)c2c(n1)NC(c1sc(Cl)nc1Cl)CC(c1ccc3c(c1)OCO3)=N2 (stereo unspecified) | 35.3% | 16.9% | 28.8% | 48.8% | -1.6% (active) | 38.8% | 18.5% | -14.9% (active) | 39.2% | 18.1% | 23.9% | 5.28% (active) | -1.52% (active) | 36.8% | 10.4% | 48.8% | 11% | 40.1% | 40.3% | 57%
COc1ccc(C2CC(c3cccc(Nc4ccnc5cc(Cl)ccc45)c3)=NN2c2ccc(Cl)cc2)cc1 (stereo unspecified) | 79.2% | 12.8% | 74.6% | 75.5% | 105% | 55.1% | 30.7% | -31.5% (active) | 70.7% | 28.3% | 42.5% | 64.2% | 79.7% | 94.8% | 65% | 60.7% | 53.4% | 9.78% (active) | 47.4% | 65.8%
O=C1Cc2c([nH]c3ccc([N+](=O)[O-])cc23)-c2ccccc2N1 | 4.56% (active) | 3.25% (active) | 8.75% (active) | 29.6% | 16% | 10.8% | 18.7% | -37% (active) | 17.3% | 16.8% | 5.02% (active) | 4.95% (active) | -7.52% (active) | 20.8% | 8.97% (active) | 9.61% (active) | -47.2% (active) | 11.4% | 9.02% (active) | 
O=C1/C(=C\c2cccn2Cc2ccc(F)cc2)c2ccccc2N1c1c(Cl)cccc1Cl | 91.2% | 70.8% | 87.6% | 75% | 81.5% | 79.9% | 81.9% | 87.5% | 90.3% | 94.9% | 56.2% | 81.5% | 68.4% | 81.3% | 75.7% | 52% | 57.7% | 62% | 91.1% | 87.4%
CC[C@H](Nc1nc(N)nc(C2CC2)c1C#N)c1nc2cccc(NCc3ccc(C(=O)NO)cc3)c2c(=O)n1-c1ccccc1 | -29.3% (active) | -14% (active) | -2.35% (active) | 2.7% (active) | -15.2% (active) | 4.22% (active) | -26.9% (active) | -0.037% (active) | -2.7% (active) | -18.6% (active) | 19% | 13.4% | -2.59% (active) | 7.25% (active) | -4.25% (active) | 10.1% | -29.5% (active) | -19% (active) | -89.2% (active) | 
CCCCn1cnc(-c2cc(-c3ccccc3)cc(C(F)(F)F)c2)n1 | 106% | 95.9% | 89.6% | 106% | 99.9% | 104% | 102% | 103% | 96.7% | 98% | 104% | 101% | 98.9% | 98.6% | 97.7% | 82.7% | 101% | 90.3% | 105% | 109%
ClCc1cccc(CSc2ncnc3c2ncn3Cc2cccc(CCl)c2)c1 | 50.4% | 14.2% | 41.7% | 12% | -20.2% (active) | 17% | 92% | 58.2% | 42.5% | -71.8% (active) | 20.7% | 13.2% | -13.8% (active) | 45.6% | -69.8% (active) | 49.8% | 20.2% | 6.23% (active) | -8.54% (active) | 27.4%
COc1ccc(C(=O)c2cc(C)c(OC)c(C)c2)cc1OC(=O)CCl | 9.37% (active) | 4.66% (active) | 63.1% | 22.9% | 37.7% | 27.6% | 11.8% | -26.1% (active) | 56.8% | 0.344% (active) | 13.1% | 13.3% | 69.8% | 30.8% | 6.71% (active) | 25.9% | -18.4% (active) | 41.8% | 18.9% | 57.5%
COc1cc(-c2csc(NC(=O)Nc3cccc(C(F)(F)F)c3)n2)cc(OC)c1OC | 55.9% | 31.6% | 88.3% | 63.8% | 71.4% | 65% | 21.7% | 67.1% | 83.2% | 47.8% | 30.9% | 62.6% | 62.4% | 46.1% | 34.1% | 18.6% | 28.7% | 40% | 62.3% | 72.8%
COc1ccc(NC(=O)/C=C/c2ccc(Cl)c(Cl)c2)cn1 | 96.7% | 58% | 92% | 95% | 89.4% | 95.7% | 84.5% | 98.2% | 79.9% | 95.9% | 51.6% | 93.5% | 102% | 91.2% | 87.4% | 74.3% | 71.4% | 77.6% | 93.6% | 
